D1 antag = antagonists of human D1 dopamine receptor. P21728. activity change, negative = inhibition, % at 10 µM. HEK293 TREx D1 cells, calcium flux, dopamine EC80; hits give low values. 360,000 compounds, 3.2% hits; in the data active = activity change below about -30%; note: % is set by controls: 0 for no effect and ±100 for the full control effect
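Allosteric or orthosteric antagonism assessed as attenuation of the calcium response to EC80 dopamine, added 180 s after compound, in induced HEK293 Trex D1 cells loaded with no-wash calcium dye.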
LDHA block = inhibitors of human lactate dehydrogenase A. purified LDHA, NADH/diaphorase-resazurin fluorescence; hits give low values. activity change, % (values are at about 110 or 230 µM). 480,000 compounds, 0.15% hits; in the data active = activity change below about -30%;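 note: plate controls were DMSO wells for no effect and wells without enzyme for full effect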
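Human LDH5 (2 nM) was incubated with 0.06 mM NADH and 0.2 mM pyruvate for 5 min at room temperature in Tris pH 7.4. Remaining NADH was coupled through diaphorase/resazurin, and resorufin fluorescence was read at 0 and 20 min.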
TRHR ag = TRH receptor (human) agonism; 360,000 compounds, 0.18% hits; activation, % at 2 µM; AID 493084; P34981; TRHR cells, calcium flux fluo-8, FDSS agonist mode; note: 0% is about no effect
Target sequence (P34981 whole entry, looked up): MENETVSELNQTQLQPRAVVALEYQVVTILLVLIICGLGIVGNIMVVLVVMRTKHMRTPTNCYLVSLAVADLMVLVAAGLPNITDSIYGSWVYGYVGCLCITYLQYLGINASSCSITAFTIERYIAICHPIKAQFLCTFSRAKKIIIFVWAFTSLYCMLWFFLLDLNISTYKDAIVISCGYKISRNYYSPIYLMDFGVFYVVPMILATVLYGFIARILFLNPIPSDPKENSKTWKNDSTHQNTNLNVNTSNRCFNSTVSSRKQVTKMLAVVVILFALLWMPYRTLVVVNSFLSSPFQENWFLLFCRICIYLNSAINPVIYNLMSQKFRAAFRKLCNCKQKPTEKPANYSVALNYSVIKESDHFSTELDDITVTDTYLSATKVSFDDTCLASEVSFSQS
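Steps: seed TRHR cells overnight; add fluo-8 no-wash Ca dye, RT 30 min–1.5 h; record 10 s baseline; pin-transfer compounds; monitor fluorescence 1 cycle/s for the agonist window. Calcium increases flag candidate agonists.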
TRHR enhancer = allosteric enhancers of human TRH receptor; TRHR cells, fluo-8 calcium fluorescence, EC20 TRH enhancement; enhancement, % at 2 µM; 360,000 compounds, 0.66% hits; in the data active = enhancement above about 30%; note: 0% is about no effect
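TRHR-expressing cells loaded with fluo-8 calcium dye were read kinetically (ex 480/em 530) during compound addition, then stimulated with an EC20 of TRH (10 nM final). Enhancement of the Gq-mediated intracellular calcium response was scored.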
D1 PAM = potentiators of human D1 dopamine receptor | HEK293 TREx D1 cells, calcium flux, dopamine EC20 potentiation | AID 504651 | potentiation, % at 10 µM | 360,000 compounds, 0.036% hits | P21728; in the data active = potentiation above about 30%; note: 0% is about no effect
D1 agonist = agonists of human D1 dopamine receptor. activation, % at 2 µM. HEK293 T-REx D1 cells, calcium flux, agonist mode. P21728. 360,000 compounds, 1% hits. AID 504660; note: 0% is about no effect
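Inducible HEK293 T-REx D1 cells, force-coupled to calcium signalling, were plated at 4000 cells/well with tetracycline and held overnight at 30 C. After no-wash calcium dye loading, compound-evoked calcium rise over 180 s flagged agonists.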
* hit, by the source's call; . = no result shown. Rows were chosen to be rich in hits. Some 3.6% of all compounds tested hit in one or more screens of this group. Cut-off read from the data, not from the text of the source, unless noted: active = activation above about 30%; inactive = the rest.

SMILES	D1 antag	LDHA block	TRHR ag	TRHR enhancer	D1 PAM	D1 agonist
CCCCN1C(=O)NC(=O)C2(Cc3c(nc4c(C)cccn4c3=O)N3CCc4ccccc4C32)C1=O (stereo unspecified)	52.5	6.1	2.9	3.8	5.2	37.6*
Cc1cccc(OCCNc2ccc([N+](=O)[O-])c3cccnc23)c1	.	-3.4	.	.	.	.
O=C1NC(=O)C(CCc2ccncc2)(Cc2cccc(Cl)c2Cl)C(=O)N1c1ccc(Br)cc1 (stereo unspecified)	-75.7*	-3.4	0.0	2.5	-9.2	1.6
Cc1ccc(C(=O)N[C@@H](C)CN2C3=NC[C@@H](Cc4ccccc4)N3C[C@H]2Cc2ccc(O)cc2)cc1Br	-44.1*	1.1	-0.4	10.8	-5.8	-0.8
O=C(c1cn(CCCOc2ccccc2Cl)c2ccccc12)C(F)(F)F	.	0.0	.	.	.	.
CCNC(=O)NC(=O)C(C)OC(=O)c1c(C)nn(Cc2ccccc2Cl)c1Cl (stereo unspecified)	-35.3*	-5.4	-0.1	-3.3	-3.5	5.4
N#Cc1ccc(NC(=O)CN2C(=O)NC3(CCCCCCC3)C2=O)cc1Cl	-56.8*	-8.7	0.3	-0.3	1.9	1.8
CCN1C(=O)C(=Cc2ccc(N3CCOCC3)o2)C(=O)N(CC)C1=S	-0.7	-1.4	25.8	2.3	-1.7	65.9*
N#CC(C#N)=NNc1ccc(S(N)(=O)=O)cc1	-0.3	-45.0*	-0.2	-6.7	1.8	2.1
COc1ccc(-c2c(C)c3ccc(OC(=O)N(C)C)cc3oc2=O)cc1	.	-1.5	.	.	.	.
O=C(C1CCCN(S(=O)(=O)c2cccc3nsnc23)C1)N1CCC2(CC1)OCCO2 (stereo unspecified)	-35.6*	-3.9	0.9	1.7	9.1	-0.1
CN(CCOc1ccccc1)c1ccc([N+](=O)[O-])c2cccnc12	.	24.8	.	.	.	.
CC1CCCC(=O)CCCCCc2cc(O)cc(O)c2C(=O)O1 (stereo unspecified)	.	11.8	.	.	.	.
CCCCN1C(=O)NC(=O)C2(Cc3c(nc4ccccn4c3=O)N3CCc4ccccc4C32)C1=O (stereo unspecified)	19.1	7.1	6.1	-9.9	7.8	26.2
CN1CCN(c2ccc([N+](=O)[O-])c3no[n+]([O-])c23)CC1	-38.0*	21.5	9.9	-0.4	-6.0	33.2*
O=C(C(Cc1ccccc1)NS(=O)(=O)c1cccc2nsnc12)N1CCC2(CC1)OCCO2 (stereo unspecified)	3.5	-4.6	0.7	-3.3	-3.3	2.3
c1ccc(CCNCc2ccco2)cc1	.	0.8	.	.	.	.
Clc1ccc2c(c1)C(OC1CN3CCC1CC3)c1ccccc1CS2 (stereo unspecified)	-50.2*	-1.8	0.8	7.0	-8.2	34.9*
O=C(OC1CCOC1=O)c1cccs1 (stereo unspecified)	.	2.9	.	.	.	.
CN(C)c1ccc(/C=C2/C(=O)NC(=O)N(CCc3ccc(F)cc3)C2=O)cc1	-1.5	-0.4	0.4	-5.5	-5.8	-0.7
Cc1c(-c2ccc(Cl)cc2)c(=O)oc2ccc(OC(=O)N(C)C)cc12	.	0.4	.	.	.	.
Cc1ccc(NC(=O)N(Cc2ccc3c(c2)OCO3)C2CCN(Cc3ccccc3)CC2)cc1C	-8.3	0.7	3.7	10.0	-4.2	19.9
COc1ccc(CNCCc2cccc(F)c2)cc1	.	-12.1	.	.	.	.
COc1ccccc1CCNCc1ccc(OC)c(OC)c1OC	-5.9	-18.1	0.5	39.0*	-5.4	15.5
CCCN1C(=O)NC(=O)C2(Cc3c(ccc4ccccc34)N(C)C2)C1=O (stereo unspecified)	.	33.8	.	.	.	.
SMILES	D1 antag	LDHA block	TRHR ag	TRHR enhancer	D1 PAM	D1 agonist
COc1ccc(C2SCC(=O)Nc3c2c(C)nn3C)cc1 (stereo unspecified)	.	-0.7	.	.	.	.
CC(C)CC(NC(=O)C1CCCCC1)C(=O)N1CCC2(CC1)OCCO2 (stereo unspecified)	19.5	-7.4	-0.6	-3.6	-0.7	2.2
Cc1ccc(/C=C/c2nc3ccccc3c(=O)n2-c2ccccc2)s1	.	11.8	.	.	.	.
COc1ccc(-c2c(C)c3cc(OC(=O)N(C)C)ccc3oc2=O)cc1	.	-32.9*	.	.	.	.
O=C1NC(=O)N(c2ccc3c(c2)OCO3)C(=O)/C1=C/c1ccc(N2CCCC2)o1	3.7	0.4	13.0	-7.4	-7.0	33.2*
COc1ccc(/C=C/C2=CCN(C)CC2)cc1	-9.9	1.8	1.8	2.3	-7.2	5.2
CCOc1ccccc1NC(=O)c1cn(CC)c2ccccc12	.	-4.2	.	.	.	.
Fc1ccccc1C1NCc2ccccc2-n2cccc21 (stereo unspecified)	.	-3.9	.	.	.	.
CN1CC=C(/C=C/c2ccc(-c3ccccc3)cc2)CC1	-40.1*	-0.4	0.4	-0.2	1.4	23.8
Cc1ccc(NC(=O)N(Cc2ccc3c(c2)OCO3)C2CCN(Cc3ccccc3)CC2)cc1Cl	-7.0	4.7	4.6	-4.9	-4.8	41.7*
O=[N+]([O-])c1ccc(N(CCO)CCO)c2c1no[n+]2[O-]	.	5.7	.	.	.	.
CC(C)C[C@H](NC(=O)[C@@H]1CCCN1C(=O)[C@@H](N)Cc1ccc(O)cc1)C(=O)NCC(N)=O	-36.6*	-1.4	0.6	-3.2	6.5	0.9
Cn1cc(C(=O)NCC(=O)NC(C)(C)C)c2ccccc21	.	-17.8	.	.	.	.
CN1C(=O)NC(=O)C2(Cc3c(ccc4ccccc34)N(C)C2)C1=O (stereo unspecified)	.	44.9	.	.	.	.
O=C(NC1CCSC1=O)c1cccs1 (stereo unspecified)	.	0.8	.	.	.	.
Cc1ccc(C(=O)N[C@@H](C)CN2C3=NC[C@H](Cc4ccccc4)N3C[C@H]2Cc2ccc(O)cc2)cc1Br	-65.2*	2.0	-0.6	-0.3	-12.3	0.1
COc1ccc2c(c1)CC1(CN2C)C(=O)NC(=O)N(c2ccc(F)cc2)C1=O (stereo unspecified)	-82.2*	11.3	-0.2	1.5	0.8	0.7
CCN(CC)c1ccc(/C=N/c2sc3c(c2C#N)C2CCN3CC2)c(O)c1	4.1	2.8	52.3*	-14.3	-1.6	247.1*
COCCN1C(=O)NC(=O)/C(=C\c2ccc(Br)cc2)C1=O	-54.8*	-1.9	0.5	-0.3	-5.9	4.3
